The record followed here is PubChem BioAssay (Tox21).

The nature of experiment [1]: qHTS assay to identify small molecule antagonists of the vitamin D receptor (VDR) signaling pathway - cell viability counter screen (AID 743225). Further: nearly all actives have a fitted effect of over 50% in size. Further: potency means the concentration at half of the fitted maximal effect. An outline of the steps:
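Cytotoxicity toward the VDR-bla HEK 293T line was scored by ATP-based CellTiter-Glo luminescence, read in the wells already used for the beta-lactamase readout after 16 h compound treatment under 3 nM 1-alpha,25-dihydroxyvitamin D3 stimulation.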

The nature of experiment [2]: qHTS assay to identify small molecule agonists of the NFkB signaling pathway - cell viability counter screen (AID 1159515; calls by dose curve; further: nearly all actives have a fitted effect of over 55% in size; further: potency means the concentration at half of the fitted maximal effect). An outline of the steps: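 Read by CellTiter-Glo luminescence (30 min, room temperature) in the wells also used for the beta-lactamase FRET read. ME-180 NFkB-bla cells at 2,000 per well were plated overnight, then exposed to compound for 5 hr at 37 C.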

The nature of experiment [3]: qHTS assay to identify small molecule agonists of the endoplasmic reticulum stress response signaling pathway - cell viability counter screen (AID 1159517; calls by dose curve; further: nearly all actives have a fitted effect of over 50% in size; further: potency means the concentration at half of the fitted maximal effect). In short, it runs like this: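 Cytotoxicity of test compounds toward ESRE-bla HeLa cells was assessed after 5 hr exposure. The luminescent CellTiter-Glo signal was measured 30 min after reagent addition.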
Experiment [4] deals with Nuclear receptor ROR-gamma (Homo sapiens) (UniProt P51449). The experiment can be described thus: qHTS assay to identify small molecule antagonists of the retinoid-related orphan receptor gamma (ROR-gamma) signaling pathway (AID 1159521; further: nearly all actives have a fitted effect of over 50% in size; further: potency means the concentration at half of the fitted maximal effect). In short, it runs like this:
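Readout: ONE-Glo luciferase luminescence, 30 min at room temperature. System: Tet-on RORγ CHO, RORE-LUC. Sequence: compound 2 h, doxycycline 1 uM final, 16 h at 37 C.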

The nature of experiment [5]: qHTS assay to identify small molecule agonists of the RXR signaling pathway - cell viability counter screen (AID 1159529). Further: nearly all actives have a fitted effect of over 50% in size. Further: potency means the concentration at half of the fitted maximal effect. In short, it runs like this:
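Tox21 10K compounds were tested for cytotoxicity against GeneBLAzer RXR-alpha HEK 293T cells grown in 2% charcoal-stripped FBS. Exposure lasted 16 hr at 37 C, 5% CO2; viability read by CellTiter-Glo luminescence.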

Experiment [6] can be described thus: qHTS assay to identify small molecule antagonists of the retinoid-related orphan receptor gamma (ROR-gamma) signaling pathway - cell viability counter screen (AID 1159520). Further: nearly all actives have a fitted effect of over 50% in size. Further: potency means the concentration at half of the fitted maximal effect. In short, it runs like this: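 Tet-on ROR gamma CHO cells (1,000/well) were plated 4 hr, given compounds in DMSO for 2 hr at 37 C, then induced with 1 uM final doxycycline for 16 hr. Viability was read as ATP by CellTiter-Glo luminescence after 30 min.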

Experiment [7] in a line: qHTS assay to identify small molecule agonists of the AP-1 signaling pathway - cell viability counter screen (AID 1159525; calls by dose curve; further: nearly all actives have a fitted effect of over 55% in size; further: potency means the concentration at half of the fitted maximal effect). An outline of the steps:
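Each titration point was normalised to DMSO and tetra n-octyl ammonium bromide controls. The read was Cell Titer Glo luminescence after 30 min at RT, following 5 h compound exposure of ME-180 AP-1-bla cells at 37 °C.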

The nature of experiment [8]: qHTS assay to identify small molecule agonists of the AP-1 signaling pathway (AID 1159526; calls by dose curve).
Experiment [9] in a line: qHTS assay to identify small molecule agonists of the endoplasmic reticulum stress response signaling pathway (AID 1159516; active means well fitted activation curve with a large enough effect in the signal ratio in the repeat runs, not every such curve was filed as active; the % refers to the signal ratio). An outline of the steps:
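Ratiometric FRET readout (405 nm excitation; 460 and 530 nm emission) of a beta-lactamase gene driven by the ER stress response element, after 2 hr substrate loading. HeLa ESRE-bla cells were seeded overnight and treated with compounds for only 5 hr at 37 C.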

Experiment [10] addresses Retinoic acid receptor RXR-alpha (Homo sapiens) (UniProt P19793). The experiment can be described thus: qHTS assay to identify small molecule agonists of the RXR signaling pathway (AID 1159527; calls by dose curve; further: nearly all actives have a fitted effect of over 35% in size). An outline of the steps:
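Reporter activation is measured as beta-lactamase activity via FRET substrate cleavage (emission 460/530 nm) in HEK 293T cells expressing an RXR-alpha-driven bla construct, following 16 hr compound exposure at 37 C.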

Structures are written as SMILES. Values joined by “and” are separate entries in the source; they are usually repeats but may differ in a detail not shown here. Equal entries are not always repeated. Inconclusive results are not listed. A structure can be active in one record and inactive in another. Active and inactive are the calls of the source. Unless noted, the call rests on the fitted dose curve; in most records, active means well fitted curve in the direction sought with a large enough effect in the repeat runs; inconclusive means weak or mixed curves; inactive means no such curve, though single readings can be large; an effect the other way counts as inactive or inconclusive.

Retinoic acid receptor RXR-alpha (Homo sapiens), sequence (P19793 whole entry, looked up): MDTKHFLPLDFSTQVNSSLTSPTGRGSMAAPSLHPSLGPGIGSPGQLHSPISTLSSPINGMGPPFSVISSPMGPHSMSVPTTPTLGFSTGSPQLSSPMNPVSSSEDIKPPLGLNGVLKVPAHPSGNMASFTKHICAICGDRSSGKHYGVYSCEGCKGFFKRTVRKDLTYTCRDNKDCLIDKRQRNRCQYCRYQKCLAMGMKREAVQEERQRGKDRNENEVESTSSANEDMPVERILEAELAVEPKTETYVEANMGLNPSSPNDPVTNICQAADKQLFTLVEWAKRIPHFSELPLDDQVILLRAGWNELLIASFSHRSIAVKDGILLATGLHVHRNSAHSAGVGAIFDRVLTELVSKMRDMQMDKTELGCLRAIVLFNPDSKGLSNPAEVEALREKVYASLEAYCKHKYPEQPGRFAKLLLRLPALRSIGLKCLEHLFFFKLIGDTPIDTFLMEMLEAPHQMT

On to `Cc1cc(N=Nc2ccccc2C)ccc1N`, for which the Potency entry in [1], in [2], in [3] and in [4] was “inactive” in each case. The Potency in experiment [5] is 54.9 µM (active) and 43.6 µM (active).
Turning to `[CH3][Hg][Cl]`, the Potency in experiment [2] was 10.9 µM (active); in experiment [3], 21.8 µM (active); in [6], 4.31 µM (active); in [4], 3.05 µM (active); in experiment [5], 6.15 µM (active).
As for `C=CCC1=C(C)C(OC(=O)C2C(C=C(C)C)C2(C)C)CC1=O` (centres undefined), the Potency is 58.3 µM (active) in [2]; 36.8 µM (active) in experiment [3]; 61.1 µM (active) in experiment [6]; 32.5 µM (active) in [4]; 58.3 µM (active) in experiment [5].
For the molecule `Nc1ccc(Cc2ccc(N)c(Cl)c2)cc1Cl`, the Potency result in [2], in experiment [6] and in experiment [4] was “inactive” in each case.
For the molecule `COP(=S)(OC)Oc1cc(Cl)c(Br)cc1Cl`, the Potency result in experiment [1], in [2], in [3], in experiment [7] and in experiment [8] was “inactive” in each case. Further, the Potency in [4] was 68.6 µM (active).
Regarding `[Hg+2].[I-].[I-]`, the Potency is 5.49 µM (active) in [1]; 7.76 µM (active) in [2]; 49 µM (active) in experiment [3]; 2.17 µM (active) in experiment [6]; 3.89 µM (active) in [5].
Take `CC1(C)[C@H](C(=O)O[C@H](C#N)c2cccc(Oc3ccccc3)c2)[C@@H]1/C=C(\Cl)C(F)(F)F`: the Potency entry in [2], in experiment [3], in [6], in [7], in experiment [8] and in [5] was “inactive” in each case.
Regarding `CCCCCCCCc1ccc(O)cc1`, the Potency is 49.3 µM (active) in experiment [2], 49.3 µM (active) in experiment [3], 61.5 µM (active) in experiment [6] and 22 µM (active) in experiment [7]. In [4], the Potency entry is “inactive”.
Consider `CC(C)[C@H](C(=O)O[C@H](C#N)c1cccc(Oc2ccccc2)c1)c1ccc(Cl)cc1`, for which the Potency result in experiment [1], in [2], in experiment [3], in [6], in experiment [7] and in experiment [5] was “inactive” throughout.
Regarding `NNC(=O)c1ccccc1`, the Potency entry in experiment [1], in experiment [9], in experiment [3], in experiment [6], in experiment [4] and in experiment [7] was “inactive” in each case. The Potency entry in experiment [8] and in [5] was “inactive” throughout. In experiment [10], the result was inactive.
`CC(C)(C)C(O)/C(=C\c1ccc(Cl)cc1Cl)n1cncn1` (centres undefined): the Potency is 52.8 µM (active) in [1] and 41.6 µM (active) in experiment [4]. In addition, the Potency entry in experiment [9] and in experiment [3] was “inactive” in each case.
For the molecule `CC(C)OS(C)(=O)=O`, the Potency entry in experiment [1], in experiment [9], in [3], in experiment [6], in experiment [7] and in experiment [8] was “inactive” throughout. The Potency result in experiment [5] was “inactive”. Also, the result in experiment [10] was inactive.
With `COc1ccc(/C(=C/C(=O)N2CCOCC2)c2ccc(Cl)cc2)cc1OC`, the Potency result in experiment [1], in experiment [9], in [3], in experiment [6], in [4] and in experiment [7] was “inactive” throughout. Also, the Potency entry in [8] was “inactive”.
Turning to `BrC(Br)Br`, the Potency result in [1], in [9], in experiment [3], in experiment [6], in [4] and in experiment [7] was “inactive” each time. The Potency result in experiment [8] and in experiment [5] was “inactive” each time.
Take `CCCCCCCCCCCCBr`: the Potency result in [9], in experiment [3], in experiment [6], in experiment [4], in [7] and in experiment [8] was “inactive” in each case.
Consider `[Cl][Sb]([Cl])[Cl]`, for which the Potency entry in experiment [1], in [9], in [3], in experiment [7] and in experiment [5] was “inactive” each time. The values for the Potency in [6] and in experiment [4] were 48.6 µM (active) and 5.45 µM (active), respectively.
Take `CN(C)CCc1c[nH]c2cccc(O)c12`: the Potency entry in experiment [1], in experiment [9], in [3], in experiment [6], in experiment [4] and in experiment [7] was “inactive” in each case.
With `CCCCCCCCCBr`, the Potency result in experiment [1], in experiment [9], in [3], in experiment [6], in [4] and in experiment [7] was “inactive” in each case. In addition, the Potency result in experiment [8] and in experiment [5] was “inactive” in each case.
Consider `CCN`, for which the Potency result in experiment [1], in experiment [9], in [3], in experiment [6], in experiment [4] and in experiment [8] was “inactive” in each case. The Potency entry in [5] is “inactive”. Besides, the call in experiment [10] was inactive.
As for `Oc1ccc(C2(c3ccc(O)cc3)c3ccccc3-c3ccccc32)cc1`, the figures for the Potency in experiment [2] and in experiment [5] were 54.9 µM (active) and 38.9 µM (active), respectively.
Take `O=C(CBr)c1ccc(O)cc1`: the Potency result in experiment [1], in experiment [9], in [3] and in experiment [5] was “inactive” each time. Further, the Potency in [4] is 48.6 µM (active). Besides, the molecule was classed as inactive in experiment [10].
For the molecule `Clc1ccc(CCC(Cn2ccnc2)Sc2c(Cl)cccc2Cl)cc1` (centres undefined), the figures for the Potency in experiment [2], in experiment [7] and in [5] were 23.9 µM (active), 26.8 µM (active) and 23.9 µM (active), respectively.
Consider `Oc1ccc2ccc3cccc4ccc1c2c34`, for which the Potency result in experiment [2], in experiment [4] and in experiment [7] was “inactive” in each case. Further, the Potency in experiment [5] was 49 µM (active).
As to `Oc1cc(Cl)c(Cl)c(Cl)c1`, the Potency was 41.4 µM (active) in experiment [1] and 29.1 µM (active) in experiment [4]. In addition, the Potency result in experiment [2] is “inactive”.
`CC(C)CC(C)(c1ccc(O)cc1)c1ccc(O)cc1`: the Potency in experiment [2] is 49.1 µM (active); in experiment [4] it was 43.4 µM (active) and 48.6 µM (active); in experiment [7], 43.8 µM (active); in experiment [5], 55.1 µM (active) and 49 µM (active).
Consider `CCCN(CC)CC1COC2(CCC(C(C)(C)C)CC2)O1` (centres undefined), for which the Potency entry in [1], in [9], in experiment [6], in [4], in experiment [7] and in [8] was “inactive” in each case. For the same molecule, the Potency entry in experiment [5] is “inactive”. Besides, in experiment [10], the call was inactive.
In the case of `c1ccc(OCC2CO2)cc1` (centres undefined), the Potency result in experiment [1], in experiment [9], in experiment [3], in [6], in experiment [4] and in experiment [8] was “inactive” in each case. Also, the Potency entry in [5] was “inactive”.
For `CC(c1ccc(O)cc1)c1ccc(O)cc1`, the Potency result in [1], in experiment [9], in experiment [3], in [6], in experiment [7] and in experiment [8] was “inactive” in each case. Further, the Potency entry in [5] was “inactive”. In addition, the Potency result in [4] was “inactive and 61.1 µM (active)”. Moreover, the call in experiment [10] was inactive.
Consider `c1ccc2c(c1)OCC(C1=NCCN1)O2` (centres undefined), for which the Potency entry in [1], in experiment [9], in experiment [3], in [6] and in experiment [8] was “inactive” each time. In experiment [4], the Potency is 23.7 µM (active).
